± gives the standard deviation.
What follows are sequences tested on MILI (PIWIL2) piRISC loaded with L1MC piRNA (26 nt) (assay: pre-steady-state target cleavage rate (min^-1); guide: L1MC piRNA 5'p-UAACUAAAUACUAUGCAAGCUGUAGG; MIWI and MILI are mouse PIWI proteins and EfPiwi is from a freshwater sponge; tags in brackets are library labels; higher = faster piRNA-guided slicing of the target). Settings: auxiliary factor: 500 nM mouse GTSF1.
Summary of the method: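 In Cleave-'n-Seq, a transcribed, DNA-blocked target RNA library (0.1 nM) was combined with 1 nM active affinity-purified piRISC bearing one synthetic guide, with or without 500 nM GTSF1 partner protein. Reactions ran in HEPES–potassium acetate buffer at 33 °C for 0–8 or 0–960 min. Uncleaved targets were sequenced and normalised to depth and to weakly complementary targets, three trials were pooled, and k3 was capped at 0.0001 min^-1. The pre-steady-state cleavage rate was obtained by fitting a burst-and-steady-state model.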

Row | Sequence | pre-steady-state target cleavage rate
1 | UCCUCCUACAGCUUGCAUAGUAUUUAGUUC [g2:g26:cont:t1C] | 0.283 ± 0.016
2 | UCCUGGAUGUCCUUGCAUAGUAAAUAGUUA | 0.034 ± 0.0081
3 | UCCUGCUACAGCUUGGUAAGUAUUUAGUUA | 0.131 ± 0.019
4 | UCCUGGAACAGCUUGCAUAGUCAUUUAGUUA | 0.0205 ± 0.008
5 | UCCUGGUACAGCUAGCAUAGUUUUUAGUUA | 0.0495 ± 0.011
6 | UCCUGGAUGUCCUUGCAUAGUAUUCUAGUUA | 0.1 ± 0.022
7 | UCCUGGAUGUGGUUGGAUAGUAUUUAGUUA | 0.109 ± 0.019
8 | UCCUGGAUGUCGUUGCUUAGUUUUUAGUUA | 0.00856 ± 0.0044
9 | UCCUGGAUGUGCUUGCAUAGUAUUCUAGUUA | 0.193 ± 0.045
10 | UCCUGCUACAGCUUGCAUAGUUAUUAGUUA | 0.0372 ± 0.013
11 | UCCUGGAUGUGGCUUGCAUAGUAUUUAGUUA | 0.163 ± 0.017
12 | UCCUGGAUGAGCUUGCAUAGUUAUUUAGUUA | 0.0115 ± 0.0045
13 | UCCUGGAUGUCCUUGCAUAGGUAUUUAGUUA | 0.00785 ± 0.0038
14 | UCCUGGUACAGGUUGCAUAGUAUUUACAAA | 0.0239 ± 0.011
15 | UCCUGGAUGUCGAGGCAUAGUAUUUAGUUA | 0.0728 ± 0.016
16 | UCCUGGAUGACCUUGCAUAGUAUUAAGUUA | 0.141 ± 0.022
17 | UCCUGGAACAGCUUGCUAGUAUUUAGUUA | 0.0161 ± 0.0069
18 | UCCUGGAUGUGCUAGCAUACUAUUUAGUUA | 0.0195 ± 0.0053
19 | UCCUGGAUGUGCUUGCAUUGUAUUAAGUUA | 0.0663 ± 0.014
20 | UCCUGGAUGAGGUUGCAAAGUAUUUAGUUA | 0.0323 ± 0.0068
21 | UCCUGGAUCAGCAUGCAUAGUAUUUACUUA | 0.126 ± 0.016
22 | UCCUGGAUGUCCUUGCAUAGUAUUCAGUUA | 0.0755 ± 0.018
23 | UCCUGGAUCACCUUGCAUUGUAUUUAGUUA | 0.094 ± 0.015
24 | UCCUGGAUGAGCUUGCAUAGUAUUUAGUAUA | 0.218 ± 0.028
